The supplement of paper PMC6288085
Structures can show the parent of a compound that is named as a salt. ± gives the uncertainty stated by the source.

Test system: Caenorhabditis elegans N2
Test: food intake (mean delta OD600 / animal over 72 h) with 50 uM loxapine co-treatment (OD600 units per animal); higher = more food eaten (less suppression of loxapine-induced hyperphagia)
Details: first compound 33 µM, loxapine concentration 50 µM
Method: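 C. elegans N2 adults (FUDR-sterilised, day 1) in 96-well plates fed gamma-irradiated bacteria. Each library drug (MedChemExpress FDA-approved library) at 33 uM was combined with loxapine at 50 uM. Food intake was measured as bacterial clearance: the change in OD600 from day 1 to 72 h, normalised per animal (mean over 14-21 wells of about 10-12 worms). Drugs flagged for bacterial lysis or sickness were excluded by the authors.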

SMILES	food intake
N=C(N)NC(=N)NCCc1ccccc1 [Phenformin (hydrochloride)] + CN1CCN(C2=Nc3ccccc3Oc3ccc(Cl)cc32)CC1 [loxapine]	0.0236 ± 0.0019
O=C(Nc1c(Cl)cncc1Cl)c1ccc(OC(F)F)c(OCC2CC2)c1 [roflumilast] + CN1CCN(C2=Nc3ccccc3Oc3ccc(Cl)cc32)CC1 [loxapine]	0.0214 ± 0.0055
O=C(O)C1=C(CSc2nnnn2CS(=O)(=O)O)CS[C@@H]2[C@H](NC(=O)[C@H](O)c3ccccc3)C(=O)N12 [cefonicid (sodium)] + CN1CCN(C2=Nc3ccccc3Oc3ccc(Cl)cc32)CC1 [loxapine]	0.0217 ± 0.018
CCCC(=O)Nc1ncnc2c1ncn2[C@@H]1O[C@@H]2COP(=O)(O)O[C@H]2[C@H]1OC(=O)CCC [bucladesine (calcium salt)] + CN1CCN(C2=Nc3ccccc3Oc3ccc(Cl)cc32)CC1 [loxapine]	0.022 ± 0.0033
C=CC[N+]1([C@H]2C[C@H]3[C@@H]4CC[C@H]5C[C@H](O)[C@@H](N6CCOCC6)C[C@]5(C)[C@H]4CC[C@]3(C)[C@H]2OC(C)=O)CCCC1 [rocuronium (bromide)] + CN1CCN(C2=Nc3ccccc3Oc3ccc(Cl)cc32)CC1 [loxapine]	0.0231 ± 0.0029
Cc1cn([C@@H]2C[C@@H](O)[C@H](CO)O2)c(=O)[nH]c1=O [telbivudine] + CN1CCN(C2=Nc3ccccc3Oc3ccc(Cl)cc32)CC1 [loxapine]	0.0219 ± 0.0023
CN(C)[C@@H]1C(O)=C(C(N)=O)C(=O)[C@@]2(O)C(O)=C3C(=O)c4c(O)ccc(Cl)c4[C@@H](O)[C@H]3C[C@@H]12 [demeclocycline (hydrochloride)] + CN1CCN(C2=Nc3ccccc3Oc3ccc(Cl)cc32)CC1 [loxapine]	0.0207 ± 0.0035
C=CCNC(N)=S [allylthiourea] + CN1CCN(C2=Nc3ccccc3Oc3ccc(Cl)cc32)CC1 [loxapine]	0.0237 ± 0.003
O=C(C1CCCCC1)N1CC(=O)N2CCc3ccccc3C2C1 (stereo not given) [praziquantel] + CN1CCN(C2=Nc3ccccc3Oc3ccc(Cl)cc32)CC1 [loxapine]	0.0224 ± 0.0023
CN1CC(=O)N2[C@H](c3ccc4c(c3)OCO4)c3[nH]c4ccccc4c3C[C@@H]2C1=O [tadalafil] + CN1CCN(C2=Nc3ccccc3Oc3ccc(Cl)cc32)CC1 [loxapine]	0.0236 ± 0.0034
CN(C)CCOC(c1ccccc1)c1ccccc1.Cn1c(=O)c2[nH]c(Cl)nc2n(C)c1=O [dimenhydrinate] + CN1CCN(C2=Nc3ccccc3Oc3ccc(Cl)cc32)CC1 [loxapine]	0.0239 ± 0.0029
C[C@@H]1CCN(C(=O)CC#N)C[C@@H]1N(C)c1ncnc2[nH]ccc12 [tofacitinib (citrate)] + CN1CCN(C2=Nc3ccccc3Oc3ccc(Cl)cc32)CC1 [loxapine]	0.0227 ± 0.0047
COc1c(N2C[C@@H]3CCCN[C@@H]3C2)c(F)cc2c(=O)c(C(=O)O)cn(C3CC3)c12 [moxifloxacin (hydrochloride)] + CN1CCN(C2=Nc3ccccc3Oc3ccc(Cl)cc32)CC1 [loxapine]	0.0216 ± 0.0034
COc1cc(O)c(C(=O)c2ccccc2)cc1S(=O)(=O)O [sulisobenzone] + CN1CCN(C2=Nc3ccccc3Oc3ccc(Cl)cc32)CC1 [loxapine]	0.0234 ± 0.0024
O=C(O)COC(=O)Cc1ccccc1Nc1c(Cl)cccc1Cl [aceclofenac] + CN1CCN(C2=Nc3ccccc3Oc3ccc(Cl)cc32)CC1 [loxapine]	0.0221 ± 0.0083
CCOC(=O)[C@H](CCc1ccccc1)N[C@@H](C)C(=O)N1Cc2ccccc2C[C@H]1C(=O)O [quinapril (hydrochloride)] + CN1CCN(C2=Nc3ccccc3Oc3ccc(Cl)cc32)CC1 [loxapine]	0.0212 ± 0.003
Cc1cccc(C)c1OCC(=O)N[C@@H](Cc1ccccc1)[C@@H](O)C[C@H](Cc1ccccc1)NC(=O)[C@H](C(C)C)N1CCCNC1=O [lopinavir] + CN1CCN(C2=Nc3ccccc3Oc3ccc(Cl)cc32)CC1 [loxapine]	0.0209 ± 0.0084
CC[C@H]1OC(=O)C[C@@H](O)[C@H](C)[C@@H](O[C@@H]2O[C@H](C)[C@@H](O[C@H]3C[C@@](C)(O)[C@@H](O)[C@H](C)O3)[C@H](N(C)C)[C@H]2O)[C@@H](CC=O)C[C@@H](C)C(=O)/C=C/C(C)=C/[C@@H]1CO[C@@H]1O[C@H](C)[C@@H](O)[C@@H](OC)[C@H]1OC [Tylosin] + CN1CCN(C2=Nc3ccccc3Oc3ccc(Cl)cc32)CC1 [loxapine]	0.0219 ± 0.0051
CC(CN1c2ccccc2Sc2ccccc21)N(C)C (stereo not given) [promethazine (hydrochloride)] + CN1CCN(C2=Nc3ccccc3Oc3ccc(Cl)cc32)CC1 [loxapine]	0.0219 ± 0.0024
C1CCN2C[C@@H]3C[C@@H](CN4CCCC[C@@H]34)[C@H]2C1 [(-)-sparteine (sulfate pentahydrate)] + CN1CCN(C2=Nc3ccccc3Oc3ccc(Cl)cc32)CC1 [loxapine]	0.0235 ± 0.0013

SMILES	food intake
C[C@]12CC[C@@H]3c4ccc(O)cc4CC[C@H]3[C@@H]1CC[C@@H]2OC(=O)CCC1CCCC1 [estradiol (cypionate)] + CN1CCN(C2=Nc3ccccc3Oc3ccc(Cl)cc32)CC1 [loxapine]	0.0224 ± 0.0087
O=C(O)CCNC(=O)c1ccccc1 [betamipron] + CN1CCN(C2=Nc3ccccc3Oc3ccc(Cl)cc32)CC1 [loxapine]	0.0228 ± 0.0023
CC(=O)NC(Cc1ccccc1)C(=O)O (racemic) [N-acetyl DL-phenylalanine] + CN1CCN(C2=Nc3ccccc3Oc3ccc(Cl)cc32)CC1 [loxapine]	0.0223 ± 0.0049
Nc1nc2c(ncn2COC(CO)CO)c(=O)[nH]1 [ganciclovir] + CN1CCN(C2=Nc3ccccc3Oc3ccc(Cl)cc32)CC1 [loxapine]	0.0236 ± 0.0019
CC(C)C(=O)c1c(C(C)C)nn2ccccc12 [ibudilast] + CN1CCN(C2=Nc3ccccc3Oc3ccc(Cl)cc32)CC1 [loxapine]	0.0243 ± 0.0046
CC(=O)OCC(=O)[C@@]1(O)CC[C@H]2[C@@H]3CCC4=CC(=O)CC[C@]4(C)[C@H]3C(=O)C[C@@]21C [cortisone (acetate)] + CN1CCN(C2=Nc3ccccc3Oc3ccc(Cl)cc32)CC1 [loxapine]	0.0231 ± 0.0059
O=c1n(CCCN2CCN(c3cccc(Cl)c3)CC2)nc2ccccn12 [trazodone (hydrochloride)] + CN1CCN(C2=Nc3ccccc3Oc3ccc(Cl)cc32)CC1 [loxapine]	0.0285 ± 0.035
Nc1ccc(S(=O)(=O)c2ccc(N)cc2)cc1 [dapsone] + CN1CCN(C2=Nc3ccccc3Oc3ccc(Cl)cc32)CC1 [loxapine]	0.0216 ± 0.006
CC(C)(C)C(=O)C(Oc1ccc(Cl)cc1)n1ccnc1 (stereo not given) [climbazole] + CN1CCN(C2=Nc3ccccc3Oc3ccc(Cl)cc32)CC1 [loxapine]	0.0235 ± 0.012
COc1ccc(CNc2nc(N3CCC[C@H]3CO)ncc2C(=O)NCc2ncccn2)cc1Cl [avanafil] + CN1CCN(C2=Nc3ccccc3Oc3ccc(Cl)cc32)CC1 [loxapine]	0.023 ± 0.0037
NNc1nncc2ccccc12 [hydralazine (hydrochloride)] + CN1CCN(C2=Nc3ccccc3Oc3ccc(Cl)cc32)CC1 [loxapine]	0.022 ± 0.017
C[C@H](Cn1cnc2c(N)ncnc21)OCP(=O)(O)O [tenofovir] + CN1CCN(C2=Nc3ccccc3Oc3ccc(Cl)cc32)CC1 [loxapine]	0.0219 ± 0.0044
Nc1ccn([C@@H]2CS[C@H](CO)O2)c(=O)n1 [lamivudine] + CN1CCN(C2=Nc3ccccc3Oc3ccc(Cl)cc32)CC1 [loxapine]	0.0212 ± 0.003
FC(F)(F)C(Cl)Br (stereo not given) [halothane] + CN1CCN(C2=Nc3ccccc3Oc3ccc(Cl)cc32)CC1 [loxapine]	0.0227 ± 0.0031
CN1CCCC(n2nc(Cc3ccc(Cl)cc3)c3ccccc3c2=O)CC1 (stereo not given) [azelastine (hydrochloride)] + CN1CCN(C2=Nc3ccccc3Oc3ccc(Cl)cc32)CC1 [loxapine]	0.0226 ± 0.0035
Cc1ccnc(NS(=O)(=O)c2ccc(N)cc2)n1 [sulfamerazine] + CN1CCN(C2=Nc3ccccc3Oc3ccc(Cl)cc32)CC1 [loxapine]	0.0224 ± 0.0031
CO/N=C1\CN(c2nc3c(cc2F)c(=O)c(C(=O)O)cn3C2CC2)CC1CN (stereo not given) [gemifloxacin (mesylate)] + CN1CCN(C2=Nc3ccccc3Oc3ccc(Cl)cc32)CC1 [loxapine]	0.023 ± 0.0032
CCc1nc(N)nc(N)c1-c1ccc(Cl)cc1 [pyrimethamine] + CN1CCN(C2=Nc3ccccc3Oc3ccc(Cl)cc32)CC1 [loxapine]	0.0221 ± 0.003
CC[C@@H](CO)NCCN[C@@H](CC)CO [ethambutol (dihydrochloride)] + CN1CCN(C2=Nc3ccccc3Oc3ccc(Cl)cc32)CC1 [loxapine]	0.024 ± 0.0019
CC1CNc2c(cccc2S(=O)(=O)N[C@@H](CCCNC(=N)N)C(=O)N2CC[C@@H](C)C[C@@H]2C(=O)O)C1 (stereo not given in full) [argatroban (monohydrate)] + CN1CCN(C2=Nc3ccccc3Oc3ccc(Cl)cc32)CC1 [loxapine]	0.0229 ± 0.002
